# Laboratory results from article PMC5540273 (PLoS ONE, 2017).
# What was measured:
# Settings in all cases: concentration: 1 μM, replicates: in singlicate; n = 1
# CSNK1A1L = test system: CSNK1A1L
# CSNK1A1 = test system: CSNK1A1
# CSNK1D = test system: CSNK1D
# CSNK1E = test system: CSNK1E
# CSNK1G1 = test system: CSNK1G1
# CSNK1G2 = test system: CSNK1G2
# CSNK1G3 = test system: CSNK1G3
# CSNK2A1 = test system: CSNK2A1
# CSNK2A2 = test system: CSNK2A2
# CTK = test system: T1, CTK
# T1 construct: gene MATK
# DAPK1 = test system: DAPK1
# DAPK2 = test system: DAPK2
# DAPK3 = test system: DAPK3
# DCAMKL1 = test system: T2, DCAMKL1
# T2 construct: gene DCLK1
# DCAMKL2 = test system: T3, DCAMKL2
# T3 construct: gene DCLK2
# DCAMKL3 = test system: T4, DCAMKL3
# T4 construct: gene DCLK3
# DDR1 = test system: DDR1
# DDR2 = test system: DDR2
# DLK = test system: T5, DLK
# T5 construct: gene MAP3K12
# DMPK2 = test system: T6, DMPK2
# T6 construct: gene CDC42BPG
# 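Further: KINOMEscan kinase panel screen.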
SMILES,%Inh (CSNK1A1L),%Inh (CSNK1A1),%Inh (CSNK1D),%Inh (CSNK1E),%Inh (CSNK1G1),%Inh (CSNK1G2),%Inh (CSNK1G3),%Inh (CSNK2A1),%Inh (CSNK2A2),%Inh (CTK),%Inh (DAPK1),%Inh (DAPK2),%Inh (DAPK3),%Inh (DCAMKL1),%Inh (DCAMKL2),%Inh (DCAMKL3),%Inh (DDR1),%Inh (DDR2),%Inh (DLK),%Inh (DMPK2)
COc1ccc(Nc2ncc(C#N)c(Nc3ccccc3C(N)=O)n2)cc1N1CCN(C)CC1.Cl [GSK1558669],97.3%,82%,66%,78%,50%,0%,27%,99.7%,99.9%,56%,97.8%,98.5%,99.2%,97.4%,100%,99.6%,100%,94.2%,97.8%,89%
c1ccc(-c2n[nH]cc2-c2ccnc3ccccc23)nc1 [GW271431],19%,38%,60%,69%,20%,0%,24%,0%,23%,0%,0%,0%,26%,12%,11%,0%,8%,0%,3%,18%
Cl.Oc1cccc(Nc2ccnc3cc(-c4ccncc4)ccc23)c1 [GW494601],42%,55%,28%,45%,40%,0%,22%,0%,0%,0%,5%,3%,15%,4%,0%,8%,68%,82%,54%,0%
NS(=O)(=O)c1cccc(-c2ccc3ncc(N4CCOCC4)nc3c2)c1 [GSK1535721],0%,0%,16%,0%,12%,0%,19%,4%,18%,0%,18%,12%,18%,10%,0%,0%,0%,23%,26%,1%
CC(C)(C)n1cnc2c(N)ncnc21 [SKF-97359],16%,40%,0%,39%,0%,0%,2%,0%,0%,21%,78%,19%,0%,0%,0%,11%,0%,0%,31%,0%
CCc1ccnc(/C=C/c2n[nH]c3cc(Sc4ccccc4C(=O)NC)ccc23)c1,0%,26%,8%,0%,0%,0%,0%,0%,0%,0%,17%,0%,0%,0%,0%,8%,0%,13%,30%,0%
c1ccc(-c2cc(-c3c[nH]nc3-c3ccccn3)ccn2)cc1 [GW576604],0%,0%,38%,15%,0%,1%,3%,0%,15%,0%,8%,0%,22%,0%,23%,12%,0%,24%,26%,0%
COc1ccc(Nc2nccc(N3CCC(NC(=O)Nc4cccc(C(C)=O)c4)C3)n2)cc1 (stereo not shown) [GSK1379731],4%,0%,0%,39%,0%,0%,0%,0%,0%,0%,0%,0%,0%,0%,0%,0%,12%,14%,0%,2%
O=C(Nc1n[nH]c2cc(-c3cccc(F)c3)ccc12)C1CC1 [SB-735464],10%,0%,0%,0%,0%,0%,0%,3%,24%,49%,1%,11%,0%,11%,0%,0%,4%,8%,0%,0%
NS(=O)(=O)CCc1cccc(Nc2nccc(-c3c(-c4cccc(NC(=O)c5c(F)cccc5F)c4)nn4ccccc34)n2)c1 [GSK336735],7%,0%,33%,90.4%,14%,5%,19%,9%,9%,0%,0%,0%,0%,13%,23%,15%,100%,94.9%,59%,100%
Cc1nnc(-c2ccc(C)c(-c3ccc(C(=O)Nc4ccc(NS(C)(=O)=O)cc4)cc3)c2)o1 [GW702865],0%,0%,14%,0%,0%,15%,17%,0%,15%,0%,8%,3%,18%,8%,0%,0%,0%,46%,0%,0%
N#Cc1ccc(-c2cc(-c3c[nH]nc3-c3ccccn3)ccn2)cc1 [GW693028],12%,19%,62%,32%,8%,0%,8%,0%,5%,0%,0%,0%,16%,8%,17%,0%,0%,1%,40%,0%
COc1cc(Nc2nccc(N3CCC(NC(=O)c4cccc(NC(C)=O)c4)C3)n2)cc(OC)c1OC (stereo not shown) [GSK1379754],4%,6%,0%,0%,4%,0%,8%,17%,65%,0%,0%,8%,19%,8%,21%,0%,0%,4%,62%,0%
O=C(c1ccc(-c2cc(-c3c[nH]nc3-c3ccccn3)ccn2)cc1)N1CCOCC1 [GW812171],0%,32%,49%,17%,19%,0%,0%,0%,0%,49%,0%,0%,11%,30%,0%,0%,0%,30%,0%,0%
Cc1cccc(Cn2ccn3c(=O)cc(N4CCOCC4)nc23)c1 [GSK2297542],18%,19%,48%,55%,27%,16%,25%,2%,22%,0%,9%,5%,0%,21%,14%,28%,0%,6%,49%,16%
Cc1nnc(-c2ccc3occ(-c4ccc(C(C)O)cc4)c3c2)o1 (stereo not shown),0%,14%,0%,7%,0%,9%,0%,25%,53%,0%,7%,0%,0%,13%,12%,11%,12%,12%,0%,3%
CCn1cnc2c(N)ncnc21 [GW345098],14%,28%,21%,55%,9%,0%,16%,12%,19%,51%,14%,5%,18%,7%,7%,25%,18%,0%,0%,9%
Cc1cccc(-c2nc(Nc3ccc4ncsc4c3)c3ccccc3n2)n1 [GW867588],0%,0%,0%,6%,0%,0%,0%,0%,18%,0%,0%,0%,23%,0%,7%,0%,0%,35%,0%,9%
O=c1cc(N2CCOCC2)nc2n(Cc3cccc(C(F)(F)F)c3)ccn12 [GSK2297543],16%,24%,17%,0%,13%,0%,8%,0%,9%,0%,0%,9%,10%,21%,10%,0%,0%,2%,0%,0%
Cn1cc(-c2ccc3c(c2)CCN3C(=O)Cc2ccccc2Cl)c2c(N)ncnc21 [GSK2608885],0%,0%,11%,87%,25%,3%,20%,0%,8%,18%,0%,0%,5%,13%,1%,35%,100%,93.4%,6%,100%
